# Data reported in PubChem BioAssay (EPA / NIEHS).
# Calls of active or inactive are those of the source. How the source made its calls: active means hit-call score of the fitted dose curve at least 0.9, where 1 is the maximum; inactive means score below 0.9.
# Read-out: Insulin-like growth factor-binding protein 1 (IGFBP1), IGFBP1 (gene 3484)
# Assay: LTEA_HepaRG_IGFBP1: Life Technologies and Expression Analysis (LTEA) Assay for Insulin-like growth factor-binding protein 1 (IGFBP1) using HepaRG (AID 2283508)
# Details: mRNA level, 48 h; actives raise or lower the signal
# Experimental: LTEA_HepaRG is a cell based, multiplexed-readout assay that uses HepaRG, a human liver cell line, with measurements taken at 48 hours after chemical dosing on a 96-well plate.LTEA_HepaRG_IGFBP1 is one of 102 assay component(s) measured in the LTEA HepaRG cell culture assay. It is a marker of Cell proliferation, survival, death.Data from the assay component LTEA_HepaRG_IGFBP1 was analyzed into 1 endpoint. This assay endpoint, LTEA_HepaRG_IGFBP1, was analyzed with bidirectional fitting relative to DMSO as the negative control and baseline of activity. Using a type of inducible reporter, measures of mRNA induction for gain or loss-of-signal activity can be used to understand regulation of transcription factor activity. To generalize the intended target to other relatable targets, this assay endpoint is annotated to the transporter intended target family, where the subfamily is hormone carrier protein.
# A total of 1060 chemcials from the ToxCast library were tested in eight-point concentration-response experiments. Cell culture and cytotoxicity assays were conducted at Thermo Fisher Scientific's Custom Services facility (Madison, WI). A single lot of human HepaRG cells (Thermo Fisher Scientific, Frederick, MD) was used for the cell culture experiments. 96-well format collagen type I coated plates of human HepaRG cells were prepared using established methods. Briefly, cryopreserved HepaRG cells were thawed, plated at a density of approximately 100,000 cells/well in HepaRG Thaw, Plate, and General Purpose media (HPRG770, Thermo Fisher Scientific), and incubated for 48 hours. 0.5% DMSO was selected as vehicle control to balance the requisite need of DMSO in HepaRG cultures to maintain differentiation (for example, baseline metabolism, proportions of hepatocytes vs. cholangiocytes), while enabling further hepatic receptor pathway activation (for example, PXR and CAR) in response to chemical exposure. 48 hours after plating, the culture medium was replaced with HepaRG Serum-Free Incudtion Media. Cells were exposed to each test chemical in duplicate and maintained in CO2 incubators for another 48 hours. Chemical plates were thawed to room temperature and 200x concentrations of treatment groups were prepared. 8-point conentration-reponse curves were made with the highest exposure at 100 uM, followed by half-log dilutions, all in 0.5% DMSO. Each test plate contained variouse controls, induction positive controls (1mM phenobarbital), cytotoxicity positive controls ([…] aflatoxin B1), vehicle controls (0.5% DMSO), and total lysis controls (0.5% DMSO). Cell morphology images were taken using an Essen IncuCyte FLR automated microscope, with six 96-well plates imaged in about 24 minutes. Images were captured and exported and JPEG files. Spent culture media was transfered to black-well plates for the LDH assay, and remaining media was sorted at -80 C for later use. Cells were treated with RLT buffer and frozen until shipped for gene expression analysis. Total RNA was isolated from the cell suspension in 75 uL of Buffer RLT (Qiagen, Germantown, MD 20874) by Quintiles/Expression Analysis (Durham, NC) using a custom isolation procedure. Total RNA from each plate well was transferred to a preamplification plate. Fluidigm's 96.96 Dynamic ArrayTM (Fluidigm, Amsterdam, the Netherlands) technology was used for gene expression analyses by quantitative reverse transcription polymerase chain reaction (qRT-PCR, performed by Quintiles/Expression Analysis, Durham, NC)89. Standard TaqManTM Assays (Applied Biosystems/ThermoFisher Scientific, Foster City, CA) were used to assess the expression of 93 genes selected based on their selectivity and sensitivity to important hepatic receptors known to be modulated by environmental chemicals; importance in human hepatocyte functionality; and hepatotoxicity. […]
SMILES,outcome,AC50
O=C1OC(=O)C2C3C=CC(C3)C12 (stereo not given),inactive,
COc1ccc(/C=C/S(=O)(=O)NC(=O)c2ccc(C)cc2Cl)cc1,inactive,
C1=CCCC=CCCC=CCC1,inactive,
CCc1cc(SCc2sc(-c3ccc(C(F)(F)F)cc3)nc2CN2CCN(c3ccc(OC)cc3)CC2)ccc1OCC(=O)O,,88.6 µM (active)
Cc1ccc(S(=O)(=O)O)cc1C,inactive,
O=P(OC(CCl)CCl)(OC(CCl)CCl)OC(CCl)CCl,,62.7 µM (active)
CC(O)CN(CCN(CC(C)O)CC(C)O)CC(C)O (stereo not given),inactive,
COc1ccc2sc(C(=O)Nc3nnn[nH]3)c(OC(C)C)c2c1,,23.6 µM (active)
Cn1c(=O)c2c(ncn2C)n(C)c1=O,inactive,
O=C(NS(=O)(=O)/C=C/c1ccccc1)c1ccc(F)cc1Cl,inactive,
CC/C(=C\C(=N/O)C(N)=O)C(C)[N+](=O)[O-] (stereo not given),inactive,
CC(C)CC(C)(O)C#CC(C)(O)CC(C)C (stereo not given),inactive,
CCN(C(=O)c1cc(C)cc(OC[C@H](C)Nc2ccncc2)c1)C(C)C,inactive,
CCOCCOCCOCCO,inactive,
CCNc1ccccc1,inactive,
CC[C@H]1OC(=O)[C@H](C)[C@@H](O[C@H]2C[C@@](C)(OC)[C@@H](O)[C@H](C)O2)[C@H](C)[C@@H](O[C@@H]2O[C@H](C)C[C@H](N(C)C)[C@H]2O)[C@](C)(O)C[C@@H](C)C(=O)[C@H](C)[C@@H](O)[C@]1(C)O,inactive,
C=CCCCCCCCCC(=O)O,inactive,
Nc1cccc(N)c1,inactive,
CCOc1cccc(-n2cc(C(=O)N3CCN(c4cc(C(=O)O)c5ccccc5c4)CC3)nc2-c2ccc(C)cc2)c1,,12.9 µM (active)
CCOCCO,inactive,

SMILES,outcome,AC50
CC(C)=CCC/C(C)=C\CO,inactive,
Cn1c(=O)cc(Oc2ccc(F)cc2F)c2cnc(NCC(C)(C)O)nc21,inactive,
CCCCC(CC)COC(=O)c1ccc(C(=O)OCC(CC)CCCC)cc1 (stereo not given),inactive,
O=c1[nH]c2ccc(S(=O)CCN3CCC(Cc4ccc(F)cc4)CC3)cc2o1 (stereo not given),,89.7 µM (active)
CCC(C)(C)C(=O)O[C@H]1C[C@@H](C)C=C2C=C[C@H](C)[C@H](CC[C@@H]3C[C@@H](O)CC(=O)O3)[C@H]21,inactive,
CN(C)c1ccc(N=NS(=O)(=O)O)cc1,,75.3 µM (active)
COCCOc1cc2cc(C(=O)NC3CCN(C(C)C)CC3)n(CC(=O)Nc3ccc(Cl)cn3)c2cn1,,45 µM (active)
COc1cccc(-c2ccc(/C=C\CN3CCCCCC3)cc2Cl)c1,,74.5 µM (active)
CCCCC(CC)COC(=O)CCCCCCCCC(=O)OCC(CC)CCCC (stereo not given),inactive,
CCCN(C1CCN(C(=O)C2CCNCC2)CC1)[C@@H]1CCc2ccc(OC)cc2C1,,69.5 µM (active)
CCCCCCc1ccc(O)cc1O,inactive,
CC1(C)C(=O)N(Br)C(=O)N1Br,inactive,
CCOC(=O)COc1ccc2c(c1)CC(NCC(O)c1cccc(Cl)c1)CC2 (stereo not given),inactive,
O=C(O)CC(O)C(=O)O (stereo not given),inactive,
CCOC(=O)c1ccc(C2CCC(NC[C@H](O)COc3ccc(O)c(NS(C)(=O)=O)c3)CC2)cc1 (stereo not given in full),inactive,
COC(=O)c1ccccc1O,inactive,
On1ccccc1=S,inactive,
C1N2CN3CN1CN(C2)C3,inactive,
NC(=O)NO,inactive,
O=C(O)CCN(C1(C(=O)NO)CCCC1)S(=O)(=O)c1ccc(Oc2ccc(F)cc2)cc1,inactive,
